Consider 100 compounds from ChEMBL document CHEMBL1201862, “PubChem BioAssay data set” (2004).

The structures appear in SMILES notation. Among all 400,000 compounds or so, about 2,100 (0.53%) were called active. Roughly 14% stayed inconclusive and do not appear here. No rule for the calls is given here. For the sample, actives were picked, then their nearest neighbours and some compounds at random.

The assay deals with Ataxin-2 (Homo sapiens) (UniProt Q99700). As to the kind of experiment: qHTS for Inhibitors of ATXN expression. Type of assay: functional. Background: qHTS replaces the single test concentration by a dilution series.
Chain of Ataxin-2 (Homo sapiens) (Q99700 whole entry): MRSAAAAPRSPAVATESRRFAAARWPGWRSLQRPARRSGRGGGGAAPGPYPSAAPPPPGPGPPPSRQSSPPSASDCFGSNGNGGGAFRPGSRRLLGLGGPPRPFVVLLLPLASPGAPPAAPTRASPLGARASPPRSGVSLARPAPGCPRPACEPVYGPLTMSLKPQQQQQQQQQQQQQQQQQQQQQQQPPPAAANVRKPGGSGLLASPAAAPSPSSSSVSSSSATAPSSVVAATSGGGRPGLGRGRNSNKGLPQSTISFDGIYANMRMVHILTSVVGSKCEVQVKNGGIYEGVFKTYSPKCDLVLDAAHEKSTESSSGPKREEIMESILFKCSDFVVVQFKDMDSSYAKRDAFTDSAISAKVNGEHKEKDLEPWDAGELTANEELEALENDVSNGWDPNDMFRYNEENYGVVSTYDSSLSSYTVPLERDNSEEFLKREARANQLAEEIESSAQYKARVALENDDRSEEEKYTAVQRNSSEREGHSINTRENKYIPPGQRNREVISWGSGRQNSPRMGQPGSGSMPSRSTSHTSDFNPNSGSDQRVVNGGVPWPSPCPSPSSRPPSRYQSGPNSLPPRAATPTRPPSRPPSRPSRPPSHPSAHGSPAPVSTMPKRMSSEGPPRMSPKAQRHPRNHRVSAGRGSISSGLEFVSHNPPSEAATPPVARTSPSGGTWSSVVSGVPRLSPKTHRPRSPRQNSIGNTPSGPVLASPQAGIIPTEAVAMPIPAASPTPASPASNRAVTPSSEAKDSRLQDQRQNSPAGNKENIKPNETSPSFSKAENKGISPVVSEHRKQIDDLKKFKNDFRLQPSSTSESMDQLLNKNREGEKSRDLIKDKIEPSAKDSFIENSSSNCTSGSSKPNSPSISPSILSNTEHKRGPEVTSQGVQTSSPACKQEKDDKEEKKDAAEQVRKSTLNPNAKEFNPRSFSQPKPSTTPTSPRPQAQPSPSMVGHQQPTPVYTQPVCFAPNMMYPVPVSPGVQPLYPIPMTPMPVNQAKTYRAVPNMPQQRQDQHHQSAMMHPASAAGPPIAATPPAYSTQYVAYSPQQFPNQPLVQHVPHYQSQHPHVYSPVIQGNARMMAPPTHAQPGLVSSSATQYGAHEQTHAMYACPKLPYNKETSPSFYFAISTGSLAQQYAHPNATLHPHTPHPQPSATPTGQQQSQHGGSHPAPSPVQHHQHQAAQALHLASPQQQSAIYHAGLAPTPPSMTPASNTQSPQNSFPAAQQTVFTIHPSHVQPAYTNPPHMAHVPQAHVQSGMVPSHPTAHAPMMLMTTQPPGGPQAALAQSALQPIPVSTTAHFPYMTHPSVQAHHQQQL
Take `CCOc1ccccc1NC(=O)Nc1ccc2nc(N3CCN(C)CC3)cc(C)c2c1`: the Potency is 31.6 µM (active).

With `CCCCCCCCNCCS(=O)(=O)NCc1ccccc1`, the Potency was 31.6 µM (active).

In the case of `CC(C)(C)OC(=O)c1c(N)n(CCCN2CCCC2=O)c2nc3ccccc3nc12`, the Potency result is “inactive”.

Consider `Cc1ccc(C2C=C(c3ccccc3)Nc3nc(N4C(=O)CCC4=O)nn32)cc1` (stereo not given), for which the Potency result was “inactive”.

Take `CC(C)(C)c1cc(C(c2cccnc2)N2CCN(CCO)CC2)cc(C(C)(C)C)c1O` (stereo not given): the Potency was 25.1 µM (active).

Consider `CC1CN(C(=O)COC(=O)c2ccc(NC(=O)CC#N)cc2)CC(C)O1` (stereo not given), for which the Potency entry is “inactive”.

Turning to `COC(=O)CCC(=O)N1CCCC(N2CCN(c3cccc(C(F)(F)F)c3)CC2)C1` (stereo not given), the Potency entry was “inactive”.

As to `CCN(CC)S(=O)(=O)c1ccc2c(c1)N(CC(=O)N1CCN(c3cccc(C)c3)C(C)C1)C(=O)CO2` (stereo not given), the Potency was 35.5 µM (active).

For the compound `C=CCn1c2ccccc2c(=O)c2cc(C#CC[C@@H](C)O)ccc21`, the Potency result was “inactive”.

On to `Cn1cc(CN2CCc3c([nH]c4ccccc34)C2C2CCCCC2)cn1` (stereo not given), for which the Potency result is “inactive”.

For the compound `CC(=O)Oc1c(-c2ccco2)oc2ccccc2c1=O`, the Potency result is “inactive”.

On to `Cc1ccc(Cl)cc1N1CCN(C(=O)Cc2csc(Nc3nc(S)nc4ccccc34)n2)CC1`, for which the Potency entry is “inactive”.

Turning to `O=C(/C=C/Nc1ccc(S(=O)(=O)Nc2ncccn2)cc1)c1ccc(Cl)c(Cl)c1`, the Potency result was “inactive”.

As to `O=C(CCl)N(c1ccccc1)c1ccccc1`, the Potency was 7.52 µM (active).

With `NC(=O)CC(NC(=O)c1ccc(Br)cc1)c1ccc(NC2CCCCCCC2)c([N+](=O)[O-])c1` (stereo not given), the Potency is 31.6 µM (active).

Regarding `CCOc1ccccc1-c1nc(-c2ccc(C)nc2OC)no1`, the Potency entry is “inactive”.

As for `C/C(CC(=O)NCc1ccco1)=N\NC(=O)Cc1ccc(-c2ccccc2)cc1`, the Potency result is “inactive”.

As to `Cc1cc2c(cc1C)NC(CC(=O)Nc1ccccc1SC(F)(F)F)C(=O)N2` (stereo not given), the Potency result was “inactive”.

For the compound `COc1c2c(c3c(c1OC)c(=O)c1ccccc1n3C)OCO2`, the Potency entry is “inactive”.

As for `CC(C)c1ccc(CN2CCN(S(=O)(=O)c3ccc(Cl)s3)CC2)cc1`, the Potency entry was “inactive”.

For the compound `CCOc1cc(/C=C2/C(=N)N3C(=NC2=O)SN=C3S(=O)(=O)CC)ccc1OC(=O)c1ccco1`, the Potency result is “inactive”.

On to `Cc1cccc2c3c([nH]c12)C(=O)CC(C)(C)S3`, for which the Potency entry is “inactive”.

With `Oc1nc(N2CCOCC2)cc2ccccc12`, the Potency entry is “inactive”.

On to `NC(=O)c1cc2ccc(O)cc2o/c1=N\c1ccccc1`, for which the Potency result was “inactive”.

As to `CN(C)C(=O)c1coc2nc3ccccc3nc12`, the Potency entry is “inactive”.

Take `COc1cc(NS(=O)(=O)c2ccc(N/C=C\C(=O)c3ccc(F)cc3)cc2)nc(OC)n1`: the Potency result was “inactive”.

As to `COC(=O)c1c(-c2ccc(N(C)C)cc2)sc2ccc(OC)cc12`, the Potency result is “inactive”.

For `CC1CCC(NC(=O)COC(=O)CNC(=O)c2ccc3ccccc3c2)CC1` (stereo not given), the Potency entry was “inactive”.

`O=C1/C(=C\NCc2ccccn2)c2ccccc2C(=O)N1c1ccccc1Cl`: the Potency entry was “inactive”.

Turning to `CCCCCC(=O)NNC1=NCC(Cc2ccccc2)S1` (stereo not given), the Potency entry is “inactive”.

Regarding `COc1ccc(CNCC(=O)Nc2sccc2C#N)cc1`, the Potency result is “inactive”.

Regarding `CCOc1cccc(NC(=O)c2sc3nc(-c4ccc(F)cc4)ccc3c2N)c1`, the Potency result was “inactive”.

As to `CCCC1=Nc2ncnn2C(c2cccs2)/C1=C(\O)OCC` (stereo not given), the Potency result is “inactive”.

Take `Cc1cnc(C(=O)OCC(=O)Nc2cccc3ccccc23)cn1`: the Potency result was “inactive”.

In the case of `O=C(NCc1cccc(F)c1)c1cccc2c1C(=O)c1ccc(N3CCC(Cc4ccccc4)CC3)cc1S2(=O)=O`, the Potency result was “inactive”.

Consider `O=C(O)CC1SC(N/N=C/C2CC=CCC2)=NC1=O` (stereo not given), for which the Potency entry is “inactive”.

For `CCOC(=O)C1CCN(C(=O)C(C)Oc2ccc(Br)cc2)CC1` (stereo not given), the Potency entry was “inactive”.

As for `O=C(NC1CCCC1)c1cc2c(=O)n3ccccc3nc2s1`, the Potency result was “inactive”.

Turning to `O=C(NCc1ccc(F)cc1)c1ccc(CS(=O)(=O)c2ccc(Br)cc2)o1`, the Potency entry is “inactive”.

Turning to `CC(C)C[C@H](N)c1nnc(S(=O)(=O)Cc2cccc(F)c2)o1`, the Potency was 39.8 µM (active).

On to `O=C(CN(C(=O)c1ccccc1Cl)C1CCCCC1)Nc1ccc(Cl)c([N+](=O)[O-])c1`, for which the Potency is 35.5 µM (active).

For `Cn1c(S(=O)(=O)c2ccc([N+](=O)[O-])cc2)nc(Br)c1Br`, the Potency result is “inactive”.

For `O=S(=O)(CCN1CCN(c2ccccn2)CC1)c1ccc(F)cc1`, the Potency result was “inactive”.

In the case of `CC(=O)Nc1ccc(NC(=O)/C=C/c2ccc3c(c2)OCO3)cc1`, the Potency entry was “inactive”.

In the case of `Cc1ccccc1/C=C/c1nc(O)c2ccccc2n1`, the Potency was 31.6 µM (active).

In the case of `COc1ccccc1Cc1c(-c2ccc(OC)c(OC)c2)nc2c3ccccc3ccn12`, the Potency is 39.8 µM (active).

On to `CS(=O)(=O)c1ccc(C(=O)OCC(=O)NC(=O)C2CCCCC2)cc1[N+](=O)[O-]`, for which the Potency is 35.5 µM (active).

Take `COc1cc(CNC(C)c2ccccc2)cc(Br)c1OCc1ccc(F)cc1` (stereo not given): the Potency is 39.8 µM (active).

Consider `CC1Cc2ccccc2N1CC(=O)NC(=O)NC1CCCCC1` (stereo not given), for which the Potency entry is “inactive”.

Turning to `CCOc1ccc(C2=CC(c3cc(Br)ccc3F)n3ncnc3N2)cc1Cl` (stereo not given), the Potency result was “inactive”.

Regarding `O=C(Nc1nnc(C(F)(F)F)s1)c1c(F)cccc1F`, the Potency result is “inactive”.

For `CC(C)(C)OC(=O)N1CCCN(C(=O)Nc2cccc(Cl)c2)CC1`, the Potency entry is “inactive”.

For the compound `O=C(c1ccccc1)c1ccc2cc(O)ccc2c1`, the Potency result was “inactive”.

For `O=C(COC(=O)c1cccc([N+](=O)[O-])c1)NNC(=O)c1cccs1`, the Potency entry is “inactive”.

As for `CCN(C(=O)c1cc2c(=O)n3ccccc3nc2n1C)C1CCCCC1`, the Potency result is “inactive”.

For `Cc1ccc2sc(N(CCCN(C)C)C(=O)c3ccc(S(=O)(=O)N(C)Cc4ccccc4)cc3)nc2c1C`, the Potency is 31.6 µM (active).

With `CN(C)c1ccc(/C=N/NC(=O)c2ccccn2)cc1`, the Potency entry was “inactive”.

On to `NNC(=O)c1oc2nc(-c3ccccc3)cc(-c3ccco3)c2c1N`, for which the Potency entry was “inactive”.

On to `CC(CNC(=O)c1cc(COc2ccc3ncccc3c2)on1)c1ccccc1` (stereo not given), for which the Potency was 44.7 µM (active).

With `CCNC(=O)c1cc2c(=O)n3cccc(C)c3nc2n(CCc2ccccc2)c1=N`, the Potency entry was “inactive”.

Consider `O=C(/C=C/Nc1ccccc1Oc1ccccc1)c1ccco1`, for which the Potency entry was “inactive”.

As for `CN(C)c1ccc(/C=N/N2CCN(c3ccccn3)CC2)cc1`, the Potency entry is “inactive”.

Take `COCCCNC(=O)CN1C(=O)c2cccc3cccc1c23`: the Potency result was “inactive”.

On to `COc1ccc(C2CC(c3ccc(Cl)cc3)=NN2c2ccc(S(N)(=O)=O)cc2)cc1` (stereo not given), for which the Potency result is “inactive”.

On to `Cc1ccc(CN2C(=O)CC(c3ccc(Cl)cc3)c3c(C)nn(-c4nc(C)cc(C)n4)c32)cc1` (stereo not given), for which the Potency is 39.8 µM (active).

`COc1cc(/C=C/C=C2/CC/C(=C/C=C/c3ccc(O)c(OC)c3)C2=O)ccc1O`: the Potency is 13.4 µM (active).

Consider `O=C(Cc1ccc(Cl)cc1)N1CCc2ccccc2C1`, for which the Potency result was “inactive”.

As to `Cc1cc(C)n2c(=O)c3ccc(Cl)cc3nc2c1C#N`, the Potency entry was “inactive”.

In the case of `C#CC(=O)N(c1ccc(OC)c(OC)c1)C(C(=O)NC1CCCC1)c1cccs1` (stereo not given), the Potency is 25.1 µM (active).

`CCN(CC)S(=O)(=O)c1ccc(N2CCCC2)c(NC(=O)Cc2cc(OC)c(OC)c(OC)c2)c1`: the Potency result is “inactive”.

Consider `CC(=O)Oc1ccc(N2C(=O)c3cccc4c([N+](=O)[O-])ccc(c34)C2=O)cc1`, for which the Potency result is “inactive”.

Regarding `CC(C)C[C@H](NC(=O)c1[nH]cnc1C(=O)N[C@@H](C)C(=O)OC(C)(C)C)C(=O)OC(C)(C)C`, the Potency was 35.5 µM (active).

`O=C(NCc1ccc2c(c1)OCO2)c1cccnc1Cl`: the Potency result is “inactive”.

For `Cc1cccc2nc(-c3ccccn3)c(Nc3ccc(F)cc3)n12`, the Potency is 20 µM (active).

Consider `Cc1ccc2nc3c(cc2c1)c(C)nn3-c1ccccc1`, for which the Potency entry was “inactive”.

`CC1=C/C(=N\OS(=O)(=O)c2ccccc2)C=CC1=O`: the Potency was 31.6 µM (active).

In the case of `CC1CN(Cc2cc(=O)oc3cc(O)ccc23)CC(C)O1` (stereo not given), the Potency result was “inactive”.

Consider `NC(=O)C1(N2CCCCC2)CCN(C(=O)c2cc(COc3c(F)cccc3F)on2)CC1`, for which the Potency result was “inactive”.

For `Cc1ccc(N2C(=O)/C(=C/Nn3cnnc3)c3ccccc3C2=O)cc1`, the Potency entry is “inactive”.

For `COc1ccc(C2C=C(c3ccc(C)c(C)c3)Nc3ncnn32)c(OC)c1OC` (stereo not given), the Potency result is “inactive”.

On to `C#CCOc1ccc(C2C3=C(CCCC3=O)N(CC(=O)O)C3=C2C(=O)CCC3)cc1Br`, for which the Potency result is “inactive”.

For `O=C(O)c1ccccc1N(c1ccccc1)c1ccccc1`, the Potency result is “inactive”.

As for `Cc1ccc(-n2nc(C)c(NC(=O)CCl)c2C)cc1`, the Potency was 39.8 µM (active).

With `COC(=O)C1=CN(C)C=C(C(=O)OC)C1c1ccccc1Cl`, the Potency result is “inactive”.

As to `CC(C)C[C@@H](CN1CCC[C@H]1CN1C(=O)C(=O)NC[C@@H]1Cc1ccccc1)N1C[C@H](Cc2ccccc2)N(CC2CCCCCC2)C(=O)C1=O`, the Potency was 20 µM (active).

In the case of `CCc1cc(=O)oc2c(CN3CCN(C)CC3)c(O)ccc12`, the Potency result was “inactive”.

Regarding `COc1cc(/C=C(\CC(=O)O)c2nc3ccccc3s2)cc(OC)c1O`, the Potency entry was “inactive”.

For `O=C(COC(=O)c1ccc(C(F)(F)F)cc1)NC(=O)NC1CCCC1`, the Potency entry was “inactive”.

`CC(=O)c1sc2nc(C)c3c(c2c1N)CCCC3`: the Potency result was “inactive”.

As to `CC(C)Cn1c(SC(C)C(=O)NCC2CCCO2)nc2ccc(Cl)cc2c1=O` (stereo not given), the Potency result was “inactive”.

For the compound `CC(C)(C)c1cc2ncnc(N3CCCCC3)c2s1`, the Potency entry was “inactive”.

As to `Cn1c(C(=O)N2CCc3ccccc3C2)cc2c(=O)n3ccccc3nc21`, the Potency entry was “inactive”.

Regarding `C=C(C)COc1ccc(-c2[nH]nc(C)c2-c2ccc(Br)cc2)c(O)c1`, the Potency was 25.1 µM (active).

In the case of `NCCNc1ccc(C(=O)N2c3ccccc3Sc3ccccc32)cc1[N+](=O)[O-]`, the Potency was 14.1 µM (active).

As to `CC(C)(C)c1cc(C(=O)NN)n(Cc2ccc(F)cc2)n1`, the Potency result is “inactive”.

Turning to `COc1cccc(Nc2nc(C(N)Cc3ccc(C(F)(F)F)cc3)cs2)n1` (stereo not given), the Potency is 31.6 µM (active).

Take `COc1ccc(NC(=O)CSc2c3c(nc4cc(Cl)ccc24)CCCC3)cc1OC`: the Potency was 31.6 µM (active).

For `CCCCCCn1c(=O)n2n(c1=O)C[C@]1(OC(=O)NCC3CCCCC3)CN(S(=O)(=O)c3ccc(C)cc3)C[C@]1(O)C2`, the Potency was 31.6 µM (active).

In the case of `CC(Oc1ccccc1Cl)C(=O)Nc1ccc(S(=O)(=O)N2CCCC2)cc1` (stereo not given), the Potency is 35.5 µM (active).

Take `O=C(COc1ccc(Br)cc1)NCCN1CCCC1`: the Potency result is “inactive”.
